Source: PubChem BioAssay AID1578 (Sanford-Burnham Center for Chemical Genomics, 2009)
Hit rate of the full screen: of about 290,000 compounds, about 3,000 (1%) were called active. This excerpt belongs to a sample that is enriched for actives. Unmarked numbers belong to inactive results. Cut-off read from the data, not from the text of the source: active = inhibition mostly above about 36% (no sharp cut-off); inactive = mostly below about 34%.

Experiment: inhibition of NOD1-driven NF-kB reporter – cell-based, luminescence, uHTS, primary screen (AID 1578);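 note: HEK-293T reporter cells stimulated with the NOD1 agonist gamma-tri-DAP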
Conditions: NOD1-driven NF-kB luciferase reporter cells, at 4 µM, stronger effect = higher value

In the case of `O=C1NN(c2ccccc2)C(=O)/C1=C\c1cccn1-c1ccc(Cl)c([N+](=O)[O-])c1`, the inhibition was 86.9% (active).
With `CNC(=O)Cc1csc2ccc(C)cc12` the inhibition was 41.4% (active).
With `CC(=O)C1=C(c2ccc(Br)cc2)C(=O)c2ccccc2C1=O` the inhibition was 98.1% (active).
In the case of `COCCNC(=O)CCCCCN1C(=O)CCC1=O`, the inhibition was 48.6% (active).
For `CN(C)CCC(=O)c1ccc2c(c1)OCO2`, the inhibition was 59.1% (active).
For `O=C(CCCc1ccccc1)c1ccc2c(c1)OCCO2`, the inhibition was 54.9% (active).
With `CCCc1nnc(NC(=O)CCC(=O)NC2CCCc3ccccc32)s1` (centres undefined) the inhibition was 89.6% (active).
In the case of `CN(C(=O)CCl)C1CCCc2ccccc21` (centres undefined), the inhibition was 55.5% (active).
With `O=C(CCl)NC1CCCc2ccccc21` (centres undefined) the inhibition was 59% (active).
With `Oc1ccc(-c2nc3c4c(ncn3n2)-c2ccccc2CC42CCCC2)cc1` the inhibition was 99.8% (active).
In the case of `C=CCNC(=S)N/N=C/c1ccc(C(F)(F)F)cc1`, the inhibition was 52.7% (active).
For `C=CCNC(=S)N/N=C/c1ccc(-c2ccc(OC)cc2)o1`, the inhibition was 59.5% (active).
With `CCOC(=O)NNC(=O)CCn1c2c(c3ccccc31)CCCC2` the inhibition was 55.3% (active).
With `O=C(Nc1cccc(Cl)c1)C1C2CCC3C(CCC21)C3(Cl)Cl` (centres undefined) the inhibition was 73% (active).
For `CC1=CC(=O)C(C(C)C)=C/C1=C(\c1cc(C(C)C)c(OP(=O)(O)O)cc1C)c1ccccc1C(=O)O`, the inhibition was 69.3% (active).
With `S=C(N/N=C/c1ccc(Cl)cc1)N1CCOCC1` the inhibition was 63.9% (active).

First: COc1cc(/C=C2/C(=O)NN(c3ccc(Cl)c(Cl)c3)C2=O)cc([N+](=O)[O-])c1O
Second: COc1cc(/C=C2\C(=O)NN(c3ccccc3)C2=O)cc([N+](=O)[O-])c1O
The inhibition of the first is higher: 14.3% for the first, -38.3% for the second.

Compared with `O=C(CN1CCN(S(=O)(=O)N2CCCCCC2)CC1)Nc1ccc(Br)cc1`, `CN(C(=O)CN1CCN(c2ccccc2F)CC1)C1CCCc2ccccc21` (centres undefined) is higher in inhibition: -32.9% for the first, -20.5% for the second.

Compared with `O=Cc1ccc(N2CCCC2)c([N+](=O)[O-])c1`, `COc1cccc(CN2CCNC(=O)C2CC(=O)N2CCCCO2)c1OC` (centres undefined) is higher in inhibition: -40.9% for the first, -10.5% for the second.

Compared with `O=C(O)CSCC(=O)NCc1csc2ccc(Cl)cc12`, `CNC(=O)Cc1csc2ccc(Cl)cc12` is lower in inhibition: 0.3% for the first, -7.2% for the second.

Going from `Cc1ccc(C)c(N2CCN(CCCNC(=O)Cn3cc4c(n3)CCC(C)C4)CC2)c1` (centres undefined) to `O=C(CNC(=O)Cn1ccc2ccccc2c1=O)NCCCN1CCN(c2cccc(Cl)c2)CC1`, the inhibition rises from -16.2% to 9.9%.

Going from `COc1ccccc1/C=N/N(C(C)=O)c1nc(-c2ccc(F)cc2)cs1` to `COc1ccc(-c2cc(-c3ccccc3)nc(Cl)n2)cc1OC`, the inhibition rises from 9.4% to 12%.

Going from `O=C(O)C1CCCN(S(=O)(=O)c2ccc(Cl)s2)C1` (centres undefined) to `O=S(=O)(c1cc(F)ccc1F)N1CCN2CCCC2C1` (centres undefined), the inhibition rises from -19.7% to 50.7%.

Compared with `Cc1cccc(Nc2ccc3nonc3c2[N+](=O)[O-])c1C`, `CCOc1ccc(Nc2nc(NCC(=O)O)nc(N)c2[N+](=O)[O-])cc1` is higher in inhibition: -9.3% for the first, 0.9% for the second.

Going from `COc1cc(NC(C)=O)ccc1-c1cc2ccccc2oc1=O` to `COc1cc(NC(=O)COc2ccc(Cl)cc2)ccc1-c1cc2ccccc2oc1=O`, the inhibition falls from 34.7% to 12.1%.

First: CCCc1ccc(S(=O)(=O)NCC2CCCN2CC)cc1 (centres undefined)
Second: COc1ccc(CNc2ccc(S(N)(=O)=O)cc2)cc1
The inhibition of the first is lower: -7.8% for the first, 2.2% for the second.

Compared with `COc1ccc(N(CC(=O)NCc2ccco2)C(=O)CNS(=O)(=O)c2ccc(Cl)cc2)cc1`, `Cc1ccc(S(=O)(=O)N(C)c2ccc(OC(=O)c3ccc(=O)[nH]c3)cc2)cc1` is higher in inhibition: 4.6% for the first, 5.9% for the second.

Going from `O=C(Cc1ccccc1)NC(=S)Nc1ccc2oc(-c3ccccc3F)nc2c1` to `Fc1ccccc1/C=N/Nc1nc2ccccc2o1`, the inhibition rises from -99.4% to -1.1%.

First: O=C(C1=C[C@@H](c2csc3ccccc23)C[C@@H](OCCCCO)O1)N1CCN(Cc2ccc3c(c2)OCO3)CC1
Second: O=C(Cc1ccccc1)c1ccc2c(c1)OCCO2
The inhibition of the first is higher: -7.2% for the first, -43.1% for the second.

First: Cc1ccc(C2=C(O)c3ccccc3C(=O)C2=O)cc1
Second: O=C(C1=C(c2ccccc2)C(=O)c2ccccc2C1=O)c1ccccc1
The inhibition of the first is lower: -31.4% for the first, 1.2% for the second.

Going from `COCCNC(=O)CCCC(=O)NCCOC` to `O=C(CCCCCN1C(=O)CCC1=O)NCc1ccccc1`, the inhibition rises from -16.8% to -1.8%.

First: Cc1nnc2sc(-c3ccc(-c4ccc(Cl)c(C(F)(F)F)c4)o3)nn12
Second: C=CCn1c(SCc2cc(=O)n3cc(C)ccc3n2)nnc1-c1ccc(F)cc1
The inhibition of the first is higher: -9.3% for the first, -11.1% for the second.

First: O=C(CCc1ccccc1)c1ccc2c(c1)OCCCO2
Second: CCCC(=O)c1ccc2c(c1)OCCO2
The inhibition of the first is lower: -67.4% for the first, 1.3% for the second.

Compared with `CN(C)CCCC(=O)c1ccc2c(c1)OCO2`, `COc1ccccc1CN1CC(C(=O)N(C)CCCn2nc(C)cc2C)CCC1=O` (centres undefined) is lower in inhibition: -10.8% for the first, -33.8% for the second.

Going from `Cc1ccccc1-c1nc(CN2CCCC2c2ccc(F)cc2)c(C)o1` (centres undefined) to `COCC1CCN(Cc2cn[nH]c2-c2cc3ccccc3o2)C1` (centres undefined), the inhibition rises from -29.5% to -18.7%.

Compared with `O=Cc1c(C(=O)O)n(CC(=O)O)c2ccccc12`, `O=C(O)CCn1[nH]c(=O)c2ccccc2c1=O` is higher in inhibition: -37% for the first, -7.7% for the second.

First: CC1=NNC(=O)C1C(c1ccc(Cl)cc1)C(C#N)C#N (centres undefined)
Second: Cc1cc(Cl)ccc1C(=O)C1CCCN(C(=O)c2cnn(C(C)C)c2)C1 (centres undefined)
The inhibition of the first is higher: -7.3% for the first, -17.9% for the second.

Compared with `CC(C)Cc1nnc(NC(=O)CCC(=O)NC2CCCc3ccccc32)s1` (centres undefined), `CCc1nnc(NC(=O)CCC(=O)NC2CCCc3ccccc32)s1` (centres undefined) is higher in inhibition: -25.2% for the first, -15.7% for the second.

First: O=C(Cc1ccc(Br)cc1)NC1CCCc2ccccc21 (centres undefined)
Second: Cc1ccccc1CC(=O)NC1CCCc2ccccc21 (centres undefined)
The inhibition of the first is lower: -30.2% for the first, 58.1% for the second.

Going from `CN(C(=O)Nc1ccccc1)C1CCCc2ccccc21` (centres undefined) to `O=C(O)C1CC1(c1ccccc1)c1ccccc1` (centres undefined), the inhibition falls from -3.4% to -21.6%.

Going from `CC(C)(C)n1cc(S(=O)(=O)c2ccccc2)[nH]c1=O` to `CC1=CC(=O)C(C(C)C)=C/C1=N/OS(=O)(=O)c1ccccc1`, the inhibition rises from -26.3% to -5.3%.

Compared with `O=C(Nc1ccccn1)N1CCOCC1`, `Oc1ccc(/C=N/NC(=S)N2CCOCC2)cc1` is higher in inhibition: -28.5% for the first, 4.2% for the second.

Going from `Cc1ccc2nc(SCc3ccccc3)c(C=O)c(=O)n2c1` to `COc1ccc(-c2c(NC(=O)c3ccco3)n(-c3ccccc3)nc(C)c2=O)cc1`, the inhibition rises from -41.8% to -7.7%.

First: COc1ccc(/C=N/NC(=O)c2c(-c3ccccc3)noc2C)cc1[N+](=O)[O-]
Second: C=CCNC(=S)N/N=C/c1ccc(-c2cccc([N+](=O)[O-])c2)o1
The inhibition of the first is lower: -15.9% for the first, -8.7% for the second.

Going from `COc1ccc(-c2nc3c4c(ncn3n2)-c2ccccc2CC42CCCC2)cc1` to `c1ccc(OCc2nc3c4c(ncn3n2)-c2ccccc2CC42CCCC2)cc1`, the inhibition rises from -3.6% to 19.6%.

Going from `O=C(Nc1ccccc1F)C1CCN(C(=O)NCc2ccccc2)CC1` to `O=C(CCn1c2c(c3ccccc31)CCCC2)NNC(=O)c1ccccc1Cl`, the inhibition rises from -18% to -15.4%.

Compared with `Cc1c(NS(=O)(=O)c2ccc3c(c2)NC(=O)CC(=O)N3)cccc1[N+](=O)[O-]`, `Cc1c(C)c2ccc(OCC(=O)Nc3cccnc3)cc2oc1=O` is lower in inhibition: -6.1% for the first, -45.6% for the second.

First: CCOC(=O)NC1(C(F)(F)F)C(=O)N(Cc2ccccc2)C2=C1C(=O)CC(C)(C)C2 (centres undefined)
Second: CCOC(=O)C1=C(c2ccccc2)N=C2SCC(=O)N2C1c1ccc(OCC)c(OCC)c1 (centres undefined)
The inhibition of the first is higher: 0.2% for the first, -4% for the second.

Going from `C=CCNC(=S)N/N=C/c1ccc(-c2ccc(Br)cc2)o1` to `C=CCNC(=S)N/N=C/c1ccc(C(C)(C)C)cc1`, the inhibition rises from -6.5% to 3.2%.

Compared with `NC(=S)N/N=C/c1ccc(C(F)(F)F)cc1`, `Cc1ccc(/C=N/NC(=S)N2CCOCC2)cc1` is higher in inhibition: -16% for the first, 39.7% for the second.

First: CCN(CC)CCCN1C=C2C(=O)C(C)(OC(=O)C3CCCC3)C(=O)C=C2C=C1c1ccsc1 (centres undefined)
Second: CCOc1ccc(C(=O)c2ccccc2C(=O)O)cc1OCC
The inhibition of the first is higher: -2% for the first, -35.3% for the second.

First: CCOC(=O)Cn1nc(C)c(NC(=O)COc2ccc([N+](=O)[O-])cc2)c1C
Second: O=C(COc1ccc2ccc(=O)oc2c1)Nc1ccc(CCO)cc1
The inhibition of the first is lower: -8.3% for the first, -6% for the second.

Going from `CC(=O)NNC(=O)CCn1c2c(c3ccccc31)CCCC2` to `Cc1cccc2sc(NC(=O)CSc3cn[nH]n3)nc12`, the inhibition rises from -2% to 19%.

Going from `CCOC(=O)c1c(C)[nH]c(C(=O)CSc2nc(C)cc(C)n2)c1C` to `CC(=O)Nc1ccc(NC(=O)CSc2nc(N)c(NC(=O)c3ccco3)c(=O)[nH]2)cc1`, the inhibition falls from -15.5% to -35.9%.

First: O=C(Nc1ccccc1)C1C2CCC3C(CCC21)C3(Cl)Cl (centres undefined)
Second: Cc1cccc(NC(=O)C2C3CCC4C(CCC32)C4(Cl)Cl)c1 (centres undefined)
The inhibition of the first is lower: -42.4% for the first, -38.6% for the second.

Going from `O=C1C2CC=CCC2C(=O)N1Cc1ccccc1Cl` (centres undefined) to `O=C(COc1ccc2ccc(=O)oc2c1)Nc1cccnc1`, the inhibition falls from -2.8% to -31.3%.

Compared with `COC(=O)COc1ccc2c(-c3ccc(OC)cc3)cc(=O)oc2c1`, `CCOc1ccc2nc(C)cc(Nc3ccc(N4CCOCC4)cc3)c2c1` is lower in inhibition: 1.6% for the first, -31.4% for the second.

Work on `Cc1nn(CCC#N)c(N)c1C1(O)C(=O)Nc2c(Cl)cc(Cl)cc21` (centres undefined) yielded an inhibition of -6.9%.
